Reference: PubChem BioAssay (NCATS)
A number with no mark means an inactive call. Calls come from the whole dose curve; as a rule, active = well fitted curve in the direction sought with a large enough effect; inconclusive = small, poorly fitted or top-dose-only effect, or another doubt; inactive = no such curve, though single readings can be large; an effect the other way counts as inactive or inconclusive. Inconclusive results are not listed.

Assay: Cellular Toxicity (caspase-3) HepG2 (AID 654);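 note: cells exposed to compound for 16 hours before reading; 0% = DMSO alone and 100% = caspase signal from 100 µM tamoxifen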
Conditions: HepG2 caspase-3 activation, luminescence, 0% = DMSO only, 100% = tamoxifen; series mostly up to 92.2 µM; caspase-3 activation: at the top concentration
Method in brief: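 Caspase 3/7 activation is measured as a luminescence increase (aminoluciferin substrate) after 16 h compound exposure of human hepatocarcinoma HepG2 cells. AC50 values are Hill fits, scaled between DMSO baseline and 100 uM tamoxifen stimulation.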

Row | Compound | caspase-3 activation
1 | Nc1ccc(N=Nc2ccccc2)c(N)n1 | -1.68%
2 | OB(O)O | -0.356%
3 | Oc1ccc(/C=C/c2cc(O)cc(O)c2)cc1 | -3.55%

Assay: Cellular Toxicity (caspase-3) Jurkat (AID 655);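 note: cells exposed to compound for 16 h at 37 °C before reading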
Conditions: Jurkat caspase-3 activation, luminescence; series mostly up to 92.2 µM; caspase-3 activation: at the top concentration
Method in brief: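 Jurkat cells (5000/well) in complete medium were treated with compounds for 16 hr at 37 °C, then Caspase-Glo 3/7 luminescence was read after 20 min at room temperature. Data normalized to DMSO (basal) and 100 uM tamoxifen (100%); AC50 from Hill fit.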

Row | Compound | caspase-3 activation
4 | Nc1ccc(N=Nc2ccccc2)c(N)n1 | -0.854%
5 | OB(O)O | 1.38%
6 | Oc1ccc(/C=C/c2cc(O)cc(O)c2)cc1 | -8.18%

Assay: Cellular Toxicity (caspase-3) BJ (AID 658);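 note: cells exposed to compound for 16 hours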
Conditions: BJ fibroblasts, luminescence; Potency: caspase-3 activation; series mostly up to 91.7 µM; caspase-3 activation: at the top concentration
Method in brief: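 Caspase-Glo 3/7 luminescence, read 1 hr after reagent at room temperature, in normal BJ fibroblasts exposed 16 hours at 37 °C. AC50 values from Hill-equation concentration-response, scaled between DMSO basal and 10 uM staurosporine as 100%.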

Row | Compound | caspase-3 activation
7 | Nc1ccc(N=Nc2ccccc2)c(N)n1 | -5.98%
8 | OB(O)O | 1.45%
9 | Oc1ccc(/C=C/c2cc(O)cc(O)c2)cc1 | -8.3%

Assay: Cellular Toxicity (caspase-3) MRC-5 (AID 659)
Conditions: MRC-5 cells, luminescence, normalized: DMSO 0%, 10 µM staurosporine 100%; series mostly up to 91.7 µM; caspase-3 activation: at the top concentration
Method in brief: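 Luminescent Caspase-Glo 3/7 read-out (1 h, room temperature) after a 16 h, 37 °C compound exposure of MRC-5 lung fibroblasts at 1500 cells/well. Concentration-response AC50 from Hill equation; 0% DMSO, 100% 10 uM staurosporine.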

Row | Compound | caspase-3 activation
10 | Nc1ccc(N=Nc2ccccc2)c(N)n1 | -2.63%
11 | OB(O)O | -0.792%
12 | Oc1ccc(/C=C/c2cc(O)cc(O)c2)cc1 | -6.32%

Assay: Cellular Toxicity (caspase-3) Mesangial (AID 660);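 note: combined caspase 3 and 7 activity read by Caspase-Glo luminescence; cells exposed to compound for 16 h before the caspase read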
Conditions: mesangial cells, normalized: DMSO 0%, 100 µM tamoxifen 100%; series mostly up to 91.7 µM; caspase-3 activation: at the top concentration
Method in brief: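 Caspase 3/7 activation measured by Caspase-Glo 3/7 luminescence (20 min, room temperature) following 16 h exposure of mesangial cells (1000/well); AC50 from Hill-equation fit, normalized to DMSO and 100 uM tamoxifen.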

Row | Compound | caspase-3 activation
13 | Nc1ccc(N=Nc2ccccc2)c(N)n1 | -0.686%
14 | OB(O)O | -0.25%
15 | Oc1ccc(/C=C/c2cc(O)cc(O)c2)cc1 | -2.72%

Assay: Cellular Toxicity (caspase-3) SK-N-SH (AID 661);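 note: cells exposed to compound for 16 hours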
Conditions: SK-N-SH caspase-3 activation, qHTS; caspase-3 activation: at 91.7 µM (top of the series), DMSO as zero, staurosporine as full
Method in brief: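 Caspase 3/7 activation was read by luminogenic substrate cleavage after 16 hour treatment of SK-N-SH cells. Signal was scaled between DMSO and 10 uM staurosporine, and concentration-response data were fitted with the Hill equation for AC50.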

Row | Compound | caspase-3 activation
16 | Nc1ccc(N=Nc2ccccc2)c(N)n1 | -1.2%
17 | OB(O)O | -1.31%
18 | Oc1ccc(/C=C/c2cc(O)cc(O)c2)cc1 | -3.19%

Assay: Cellular Toxicity (caspase-3) Hek293 (AID 664);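 note: cells exposed to compound for 16 h at 37 °C before readout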
Conditions: HEK293 caspase-3 activation, DMSO = 0%, 100 µM tamoxifen = 100%; at 92.2 µM (top of the series)
Method in brief: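 Concentration-response qHTS: caspase 3/7 activation measured by luminescent aminoluciferin substrate cleavage after 16 h compound exposure of Hek 293 cells. AC50 from Hill equation, with DMSO as basal and 100 uM tamoxifen as 100%.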

Row | Compound | caspase-3 activation
19 | Nc1ccc(N=Nc2ccccc2)c(N)n1 | -7.28%
20 | OB(O)O | -1.81%
21 | Oc1ccc(/C=C/c2cc(O)cc(O)c2)cc1 | -7.92%

Assay: Cellular Toxicity (caspase-3) N2a (AID 665);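 note: compound exposure lasted 16 h at 37 °C before readout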
Conditions: N2a cells, luminescence, normalized: DMSO 0%, 10 µM staurosporine 100%; series mostly up to 92.2 µM; caspase-3 activation: at the top concentration
Method in brief: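 Caspase-3/7 activation measured as luminescence from Caspase-Glo reagent (1 h, room temperature) after 16 h compound exposure of mouse N2a cells. AC50 values from Hill-equation concentration-response, scaled between DMSO and 10 uM staurosporine.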

Row | Compound | caspase-3 activation
22 | Nc1ccc(N=Nc2ccccc2)c(N)n1 | -14.7%
23 | OB(O)O | -3.26%
24 | Oc1ccc(/C=C/c2cc(O)cc(O)c2)cc1 | -20%
